Source: PubChem BioAssay (NCATS)
Inconclusive results are not listed. Unmarked numbers belong to inactive results. Calls come from the whole dose curve.

test: Natriuretic polypeptide receptor (hNpr1) antagonism - Pilot counterscreen GloSensor control cell line (AID 1347045); details: HEK293 cGMP GloSensor cells, SNP-stimulated luminescence, 20 min; series mostly up to 38.3 µM; activity change, negative = inhibition: at the top concentration
Protocol: F. Fan, B. F. Binkowski, B. L. Butler, P. F. Stecha, M. K. Lewis, K. V. Wood, Novel genetically encoded biosensors using firefly luciferase. ACS Chem Biol 3, 346-351 (2008).
PROTOCOL TABLE (as described by Inglese J, Shamu CE and Guy RK. 2007)
SEQUENCE No. (e.g., 1, 2, 3, etc.); […] (e.g., Cells, Incubation, Reagent, etc.); VALUE and DESCRIPTION.
1. Cells. Seed 1500 HEK293 cGMP-sensor cells per well in 4uL into Greiner 1536-well white/solid bottom high base, TC plates.
2. Incubation. Incubate plated cells at 37C in 5% CO2, 95% RH overnight.
3. Reagent. Add 1uL per well GloSensor reagent from Promega (2% final concentration) or CO2 independent media vehicle control to respective columns of Greiner 1536-well plates.
4. Incubation. Incubate plated cells at room temperature for 2 h, protect from light.
5. Compounds. Library compounds and DMSO vehicle control added at 23nL per well, transferred by Pin Tool.
6. Incubation. Incubate plated cells for 30 min. at room temperature, protect from light.
7. Detector. GloSensor baseline pre-read luminescence measured using CCD-based camera (Viewlux).
8. Compound. Add 1uL of sodium nitroprusside (SNP) to 50 uM final concentration to stimulate soluble guanylyl cyclase (GC) or CO2 independent media as vehicle control.
9. Incubation. Incubate treated cells at room temperature for 20 min., protect from light.
10. Detector. GloSensor post-SNP luminescence measured using CCD-based camera (Viewlux).
NOTES (numbers refer to Sequence numbers above; values are from representative experiments)
1. HEK293 cells expressing GIP/pGS-40F were grown to 85-95% confluence (48-72 h) in T175 culture flasks (CO2 independent media supplemented with 10% FBS, 1% Pen/Strep antibiotics, and 1 ug/mL puromycin). Trypsinize and harvest cells from T175 culture flasks and filter through 40 um cell strainer. Cells counted with Invitrogen Countess (30,000,000 - 50,000,000 cells/flask).
2. Cells incubated for 24 h. at 37C in 95% RH incubator with metal lid having gas-exchange holes.
3. Prepare GloSensor Reagent (Promega): Reconstitute GloSensor luciferase substrate by adding 8.2mL Hepes buffer to 250mg substrate, mix well, protect from light and stored at -80C. Prepare a fresh 12% GloSensor solution in CO2 independent supplemented plating media (see above). Mix well and store at ambient temperature, protected from light. 1uL 12% GloSensor Luciferase Reagent added (2% final concentration) to respective columns of 9 x 1536-well Greiner plate with BioRaptr, 1uL CO2 independent plating media added to respective columns as vehicle control with BioRaptr.
4. Cells incubated for 2 h. at ambient temperature, protected from light with metal lid having gas-exchange holes.
5. 23nL of LOPAC128 library compounds (7 plates) or DMSO vehicle control transferred to 9 Greiner white/solid bottom high base, TC plates in 7 interplate 1:5 titrations (see Yasgar, A. et al. 2008) with Pintool. Two of the 9 plates are DMSO-only in compound field at beginning and end of compound library-treated plates.
6. Cells incubated for 30-50 min. at ambient temperature protected from light with metal lid having gas-exchange holes.
7. Read GloSensor + Antagonist/Compound baseline Luminescence on the ViewLux [Exposure, 30 s; Gain, High; Speed, Slow; Binning, 2X]
8. SNP solution prepared at 500 mM (in H2O) stock concentration. From this a working dilution was prepared at 300 uM in CO2 Independent media. 1uL of 300 uM SNP (50 uM final concentration) or CO2 Independent media vehicle control dispensed into respective columns of 9 x Greiner 1536-well white/solid bottom, tissue culture plates with BioRaptr.
9. Cells incubated for 20 min. at ambient temperature, protected from light with metal lid having gas-exchange holes.
10. Read final luminescence on the ViewLux. [Exposure, 30 s; Gain, High; Speed, Slow; Binning, 2X.]
[…]
% is set by controls: 0 for no effect and ±100 for the full control effect.

| Compound | activity change, negative = inhibition |
| --- | --- |
| CC(C)c1cccc(C(C)C)c1O | 3.99% |
| CC(C)(C)NCC(O)c1ccccc1Cl (centres undefined) | 0.959% |
| CC(NC(C)(C)C)C(=O)c1cccc(Cl)c1 (centres undefined) | 5.03% |
| CC(C)N(CCC(C(N)=O)(c1ccccc1)c1ccccn1)C(C)C (centres undefined) | -1.14% |
| CCCCC/C=C\C/C=C\C/C=C\C/C=C\CCCC(=O)NCC(=O)O | 1.69% |
| O=P1(N(CCCl)CCCl)NCCCO1 (centres undefined) | -1.35% |
| CCC1(c2ccc(N)cc2)CCC(=O)NC1=O (centres undefined) | 9.31% |
| O=c1[nH]oc2c1CCNC2 | -0.724% |
| CN1C(=O)CCS(=O)(=O)C1c1ccc(Cl)cc1 (centres undefined) | -3.05% |
| Cc1ncsc1CCCl | 1.36% |
| NCCc1ccc(O)cc1 | -2.46% |
| O=C(CCCN1CCC2(CC1)C(=O)NCN2c1ccccc1)c1ccc(F)cc1 | -12.7% |
| O=C(O)CCCc1ccc(N(CCCl)CCCl)cc1 | -2.47% |
| COc1ccc2c(c1OC)C(=O)O[C@H]2[C@@H]1c2cc3c(cc2CCN1C)OCO3 | 11.9% |
